{"source": "PubChem BioAssay (NCI)", "note": "Compounds without any hit were thinned out: in the full panel of roughly 83,000, 20% have a hit.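 Method: cells in 96-well plates; compound added at one concentration; 48 h incubation; percent growth measured; values under 10 scored active.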 The source made the active and inactive calls.", "data": [{"system": "HCT-116 colon", "assay": "NCI-60 one-dose screen, 48 h (100 = growth as untreated, 0 = no growth, -100 = all killed)", "conditions": "10 µM unless noted", "values": [{"smiles": "Cn1c(=O)cc2c3c(c(NCCCO)ccc31)C(=O)c1ccccc1-2", "growth": "16.5% (inactive)"}, {"smiles": "O=C(OC(CO)C(=O)NC12CC3CC(CC(C3)C1)C2)c1ccc(Cl)cc1", "note": "(stereo not drawn)", "growth": "90.9% (inactive)"}, {"smiles": "N#Cc1nc(-c2ccc(F)cc2)oc1S(=O)(=O)N1CCCCC1", "growth": "-19.4% (active)"}, {"smiles": "COC1/C=C/OC2(C)Oc3c(C)c(O)c4c(O)c(c(/C=N/Nc5ccc([N+](=O)[O-])cc5[N+](=O)[O-])c(O)c4c3C2=O)NC(=O)C(C)=C/C=C/C(C)C(O)C(C)C(O)C(C)C(OC(C)=O)C1C", "note": "(stereo not drawn)", "growth": "-46.7% (active)"}, {"smiles": "O=C1c2c(c3c4ccccc4[nH]c3c3ccc4ccccc4c23)C(=O)N1CCN1CCOCC1", "growth": "23.4% (inactive)"}, {"smiles": "NC(=O)c1cc(I)ccc1NC(=O)/C=C/c1ccccc1", "growth": "8.52% (active)"}, {"smiles": "COC(=O)c1c2c(c(C)[n+]([O-])c1C)C(=O)C(NCc1cccc(OC)c1)=CC2=O", "growth": "1.61% (active)"}, {"smiles": "COc1ccc(CNc2c3ccccc3nc3ccccc23)cc1", "growth": "9.53% (active)"}, {"smiles": "N=C(N)c1ccc(-c2ccc(-c3ccc(Cl)c(Cl)c3)s2)nc1", "growth": "-50.8% (active)"}, {"smiles": "Nc1c(C(=O)Nc2ccccc2F)sc2nc3c(cc12)CCCC3", "growth": "23.7% (inactive)"}, {"smiles": "Cc1ccc2c(n1)C(=O)C(Br)=C(C1CCCC1)C2=O", "growth": "73.7% (inactive)"}, {"smiles": "N#CC1=C(N)Oc2c(sc3c(Br)cccc23)C1c1ccc(Cl)cc1", "note": "(stereo not drawn)", "growth": "13.7% (inactive)"}, {"smiles": "COc1ccc(/C=C(\\C#N)n2nnc3cc(F)c(F)cc32)cc1", "growth": "28% (inactive)"}, {"smiles": "COc1cc(NS(=O)(=O)c2ccc(-c3cnc(C4CC4)o3)cc2)ccc1F", "growth": "20.9% (inactive)"}, {"smiles": "CN1CCN(c2cc(Nc3cc(C4CC4)[nH]n3)nc(Nc3ccc(CC(=O)NCc4cccc(F)c4)cc3)n2)CC1", "growth": "8.53% (active)"}, {"smiles": "O=C(Nc1cccc2ccccc12)NC1CC1", "growth": "103% (inactive)"}, {"smiles": "CN(C)CC(C)(C)C(=O)/C=C/c1ccccc1", "growth": "-87.1% [25 µM] (active)"}, {"smiles": "COc1ccc(-c2nn(-c3cccc(Cl)c3)cc2-c2cc(-c3ccc(Br)cc3)nc(N)n2)cc1", "growth": "91.5% (inactive)"}, {"smiles": "COc1cc2c(c(OC)c1OC)CCC(c1cccc(NC(=O)c3ccc(Br)cc3)c1)O2", "note": "(stereo not drawn)", "growth": "71.9% (inactive)"}, {"smiles": "CCOC(=O)C#Cc1c(C(=O)OCC)nnn1Cc1ccc([N+](=O)[O-])cc1", "growth": "43.4% (inactive)"}, {"smiles": "O=C(N/N=C/c1c(Cl)cccc1Cl)c1cccnc1Nc1cccc(C(F)(F)F)c1", "growth": "35.5% (inactive)"}, {"smiles": "C#COc1cccc(Nc2c(C#N)cnc3ncc(NC(=O)CCl)cc23)c1", "growth": "-3.66% [6.25 µM] (active)"}, {"smiles": "CC(C)(Sc1cc(C(C)(C)C)c(O)c(C(C)(C)C)c1)Sc1cc(C(C)(C)C)c(OC(=O)CCCC(=O)O)c(C(C)(C)C)c1", "growth": "26.5% (inactive)"}, {"smiles": "COc1c(B(O)O)cccc1-c1cc(C)c2c(ccc3[nH]ncc32)n1", "growth": "41.7% (inactive)"}, {"smiles": "CCOC(=O)C1=C(N)Oc2c(sc3c(F)cccc23)C1c1ccc(O)cc1", "note": "(stereo not drawn)", "growth": "26% (inactive)"}, {"smiles": "OCCn1cc(-c2nc(-c3c[nH]c4ncccc34)cs2)c2cc(F)ccc21", "growth": "62.4% (inactive)"}, {"smiles": "O=C(/C=C/c1cccs1)Nc1ncc(Cc2ccccc2F)s1", "growth": "28.6% (inactive)"}, {"smiles": "COc1ccc(CN2c3ccccc3Sc3ccccc32)cc1F", "growth": "8.54% (active)"}, {"smiles": "CCN1C(=O)N(CC)C2C1NN=c1s/c(=C\\c3ccccc3F)c(=O)n12", "note": "(stereo not drawn)", "growth": "7.85% (active)"}, {"smiles": "CS(=O)(=O)Nc1cncc(-c2ccc3ncnc(Nc4cncc(Cl)c4)c3c2)c1", "growth": "91.3% (inactive)"}, {"smiles": "C1CN(SSN2CCOCC2)CCO1", "growth": "-75.5% [100 µM] (active)"}, {"smiles": "CS(=O)(=O)c1ccc(-c2cnn3ccc(-c4cccc(S(=O)(=O)C5CC5)c4)nc23)cc1", "growth": "55.5% (inactive)"}, {"smiles": "CN1C(=O)/C(=C\\c2nc([P+](c3ccccc3)(c3ccccc3)c3ccccc3)c(N3CCOCC3)o2)SC1=S", "growth": "65.4% (inactive)"}, {"smiles": "C=C(C)[C@@H]1CCC[C@]2(COS(=O)(=O)c3ccc(C)cc3)CC[C@]3(C)[C@@H](CC[C@@H]4[C@@]5(C)CCCNC(C)(C)[C@@H]5CC[C@]43C)[C@@H]12", "growth": "-82.8% (active)"}, {"smiles": "Clc1ccc2c(c1)C(c1c[nH]c3ccccc13)(c1c[nH]c3ccccc13)CCO2", "growth": "56.5% (inactive)"}, {"smiles": "O=C(NCCNc1nccc(Nc2ccc(S(=O)(=O)Nc3ccccn3)cc2)n1)c1cccc([N+](=O)[O-])c1", "growth": "90.4% (inactive)"}, {"smiles": "COc1cc2ncnc(Nc3ccc(S(=O)(=O)Nc4cc(C)on4)cc3)c2cc1OCCCN1CCN(c2ccc(F)cc2)CC1", "growth": "108% (inactive)"}, {"smiles": "CN(C)CC1CCC(CN(C)C)C1=O", "note": "(stereo not drawn)", "growth": "93.9% (inactive)"}, {"smiles": "N#CC1=C(N)Oc2c(ccc3ccccc23)C1c1ccccc1", "note": "(stereo not drawn)", "growth": "3.37% (active)"}, {"smiles": "Cc1ccc(NC(=O)c2sc3nc(C)c(Br)c(C)c3c2N)cc1", "growth": "72.6% (inactive)"}]}, {"system": "HCC-2998 colon", "assay": "NCI-60 one-dose screen, 48 h (100 = growth as untreated, 0 = no growth, -100 = all killed)", "conditions": "10 µM unless noted", "values": [{"smiles": "Cn1c(=O)cc2c3c(c(NCCCO)ccc31)C(=O)c1ccccc1-2", "growth": "49.1% (inactive)"}, {"smiles": "O=C(OC(CO)C(=O)NC12CC3CC(CC(C3)C1)C2)c1ccc(Cl)cc1", "note": "(stereo not drawn)", "growth": "113% (inactive)"}, {"smiles": "N#Cc1nc(-c2ccc(F)cc2)oc1S(=O)(=O)N1CCCCC1", "growth": "105% (inactive)"}, {"smiles": "COC1/C=C/OC2(C)Oc3c(C)c(O)c4c(O)c(c(/C=N/Nc5ccc([N+](=O)[O-])cc5[N+](=O)[O-])c(O)c4c3C2=O)NC(=O)C(C)=C/C=C/C(C)C(O)C(C)C(O)C(C)C(OC(C)=O)C1C", "note": "(stereo not drawn)", "growth": "-14.1% (active)"}, {"smiles": "O=C1c2c(c3c4ccccc4[nH]c3c3ccc4ccccc4c23)C(=O)N1CCN1CCOCC1", "growth": "80% (inactive)"}, {"smiles": "NC(=O)c1cc(I)ccc1NC(=O)/C=C/c1ccccc1", "growth": "-62.3% (active)"}, {"smiles": "COC(=O)c1c2c(c(C)[n+]([O-])c1C)C(=O)C(NCc1cccc(OC)c1)=CC2=O", "growth": "22.3% (inactive)"}, {"smiles": "COc1ccc(CNc2c3ccccc3nc3ccccc23)cc1", "growth": "38.6% (inactive)"}, {"smiles": "Nc1c(C(=O)Nc2ccccc2F)sc2nc3c(cc12)CCCC3", "growth": "57.7% (inactive)"}, {"smiles": "Cc1ccc2c(n1)C(=O)C(Br)=C(C1CCCC1)C2=O", "growth": "115% (inactive)"}, {"smiles": "N#CC1=C(N)Oc2c(sc3c(Br)cccc23)C1c1ccc(Cl)cc1", "note": "(stereo not drawn)", "growth": "10.9% (inactive)"}, {"smiles": "COc1ccc(/C=C(\\C#N)n2nnc3cc(F)c(F)cc32)cc1", "growth": "69.3% (inactive)"}, {"smiles": "COc1cc(NS(=O)(=O)c2ccc(-c3cnc(C4CC4)o3)cc2)ccc1F", "growth": "38.4% (inactive)"}, {"smiles": "CN1CCN(c2cc(Nc3cc(C4CC4)[nH]n3)nc(Nc3ccc(CC(=O)NCc4cccc(F)c4)cc3)n2)CC1", "growth": "35.1% (inactive)"}, {"smiles": "O=C(Nc1cccc2ccccc12)NC1CC1", "growth": "111% (inactive)"}, {"smiles": "CN(C)CC(C)(C)C(=O)/C=C/c1ccccc1", "growth": "-75.7% [25 µM] (active)"}, {"smiles": "COc1ccc(-c2nn(-c3cccc(Cl)c3)cc2-c2cc(-c3ccc(Br)cc3)nc(N)n2)cc1", "growth": "104% (inactive)"}, {"smiles": "COc1cc2c(c(OC)c1OC)CCC(c1cccc(NC(=O)c3ccc(Br)cc3)c1)O2", "note": "(stereo not drawn)", "growth": "102% (inactive)"}, {"smiles": "CCOC(=O)C#Cc1c(C(=O)OCC)nnn1Cc1ccc([N+](=O)[O-])cc1", "growth": "81.1% (inactive)"}, {"smiles": "O=C(N/N=C/c1c(Cl)cccc1Cl)c1cccnc1Nc1cccc(C(F)(F)F)c1", "growth": "72.2% (inactive)"}, {"smiles": "C#COc1cccc(Nc2c(C#N)cnc3ncc(NC(=O)CCl)cc23)c1", "growth": "31.7% [6.25 µM] (inactive)"}, {"smiles": "CC(C)(Sc1cc(C(C)(C)C)c(O)c(C(C)(C)C)c1)Sc1cc(C(C)(C)C)c(OC(=O)CCCC(=O)O)c(C(C)(C)C)c1", "growth": "50.4% (inactive)"}, {"smiles": "COc1c(B(O)O)cccc1-c1cc(C)c2c(ccc3[nH]ncc32)n1", "growth": "105% (inactive)"}, {"smiles": "CCOC(=O)C1=C(N)Oc2c(sc3c(F)cccc23)C1c1ccc(O)cc1", "note": "(stereo not drawn)", "growth": "38% (inactive)"}, {"smiles": "OCCn1cc(-c2nc(-c3c[nH]c4ncccc34)cs2)c2cc(F)ccc21", "growth": "65.3% (inactive)"}, {"smiles": "O=C(/C=C/c1cccs1)Nc1ncc(Cc2ccccc2F)s1", "growth": "44.4% (inactive)"}, {"smiles": "COc1ccc(CN2c3ccccc3Sc3ccccc32)cc1F", "growth": "17.8% (inactive)"}, {"smiles": "CCN1C(=O)N(CC)C2C1NN=c1s/c(=C\\c3ccccc3F)c(=O)n12", "note": "(stereo not drawn)", "growth": "12.8% (inactive)"}, {"smiles": "CS(=O)(=O)Nc1cncc(-c2ccc3ncnc(Nc4cncc(Cl)c4)c3c2)c1", "growth": "95% (inactive)"}, {"smiles": "CS(=O)(=O)c1ccc(-c2cnn3ccc(-c4cccc(S(=O)(=O)C5CC5)c4)nc23)cc1", "growth": "75.4% (inactive)"}, {"smiles": "CN1C(=O)/C(=C\\c2nc([P+](c3ccccc3)(c3ccccc3)c3ccccc3)c(N3CCOCC3)o2)SC1=S", "growth": "78% (inactive)"}, {"smiles": "C=C(C)[C@@H]1CCC[C@]2(COS(=O)(=O)c3ccc(C)cc3)CC[C@]3(C)[C@@H](CC[C@@H]4[C@@]5(C)CCCNC(C)(C)[C@@H]5CC[C@]43C)[C@@H]12", "growth": "-75.8% (active)"}, {"smiles": "Clc1ccc2c(c1)C(c1c[nH]c3ccccc13)(c1c[nH]c3ccccc13)CCO2", "growth": "112% (inactive)"}, {"smiles": "O=C(NCCNc1nccc(Nc2ccc(S(=O)(=O)Nc3ccccn3)cc2)n1)c1cccc([N+](=O)[O-])c1", "growth": "109% (inactive)"}, {"smiles": "COc1cc2ncnc(Nc3ccc(S(=O)(=O)Nc4cc(C)on4)cc3)c2cc1OCCCN1CCN(c2ccc(F)cc2)CC1", "growth": "115% (inactive)"}, {"smiles": "CN(C)CC1CCC(CN(C)C)C1=O", "note": "(stereo not drawn)", "growth": "114% (inactive)"}, {"smiles": "N#CC1=C(N)Oc2c(ccc3ccccc23)C1c1ccccc1", "note": "(stereo not drawn)", "growth": "-4.65% (active)"}, {"smiles": "Cc1ccc(NC(=O)c2sc3nc(C)c(Br)c(C)c3c2N)cc1", "growth": "92.1% (inactive)"}]}]}
